# Compound activity (PubChem BioAssay)
# GLS inh: glutaminase GLS (human) inhibition; 410,000 tested, 0.21% active; Potency, µM (highest dose often 45.5 µM), inactives show at the top dose activity change, negative = inhibition, most hits filed as inhibitors; GLS enzymatic activity, qHTS titration; O94925; also: % is scaled to controls: 0 for no effect and ±100 for the full control effect
#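 Assay buffer: 45 mM KH2PO4 pH 8.2, 0.02% Tween-20. hKGA acts on L-glutamine (1 mM solution added); product glutamate is reported by an oxidase/peroxidase Amplex Red coupling, with fluorescence taken at baseline and 30 min.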
# HP1b binding inh: blocks HP1-beta chromodomain binding to methylated histone tails. Potency, µM (doses to about 114 µM), without a hit: top-dose activity change, negative = inhibition, hits mostly inhibitors. AlphaScreen HP1-beta / biotin-H3K9me3 peptide binding. 390,000 tested, 0.56% active. P83916; also: nearly all actives have a fitted effect of over 70% in size
#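 Compound inhibition of the preformed complex between 50 nM HP1-beta and 50 nM biotinylated H3K9me3 peptide was read by AlphaScreen. Buffer was PBS pH 7.4 with 0.01% Tween-20. Incubations ran 30 min at room temperature, with 10 ug/mL donor/acceptor beads.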
# JMJD2A Tudor inh: JMJD2A Tudor domain (human) inhibition | O75164 | AlphaScreen JMJD2A-Tudor / H3K4me3 peptide binding | Potency, µM (highest dose often 114 µM), inactives show at the top dose activity change, negative = inhibition, usual class: inhibitors | 390,000 tested, 4.4% active; also: % is scaled to controls: 0 for no effect and ±100 for the full control effect; nearly all actives have a fitted effect of over 50% in size
# Target sequence (O75164 whole entry, looked up, the tested form may be a part): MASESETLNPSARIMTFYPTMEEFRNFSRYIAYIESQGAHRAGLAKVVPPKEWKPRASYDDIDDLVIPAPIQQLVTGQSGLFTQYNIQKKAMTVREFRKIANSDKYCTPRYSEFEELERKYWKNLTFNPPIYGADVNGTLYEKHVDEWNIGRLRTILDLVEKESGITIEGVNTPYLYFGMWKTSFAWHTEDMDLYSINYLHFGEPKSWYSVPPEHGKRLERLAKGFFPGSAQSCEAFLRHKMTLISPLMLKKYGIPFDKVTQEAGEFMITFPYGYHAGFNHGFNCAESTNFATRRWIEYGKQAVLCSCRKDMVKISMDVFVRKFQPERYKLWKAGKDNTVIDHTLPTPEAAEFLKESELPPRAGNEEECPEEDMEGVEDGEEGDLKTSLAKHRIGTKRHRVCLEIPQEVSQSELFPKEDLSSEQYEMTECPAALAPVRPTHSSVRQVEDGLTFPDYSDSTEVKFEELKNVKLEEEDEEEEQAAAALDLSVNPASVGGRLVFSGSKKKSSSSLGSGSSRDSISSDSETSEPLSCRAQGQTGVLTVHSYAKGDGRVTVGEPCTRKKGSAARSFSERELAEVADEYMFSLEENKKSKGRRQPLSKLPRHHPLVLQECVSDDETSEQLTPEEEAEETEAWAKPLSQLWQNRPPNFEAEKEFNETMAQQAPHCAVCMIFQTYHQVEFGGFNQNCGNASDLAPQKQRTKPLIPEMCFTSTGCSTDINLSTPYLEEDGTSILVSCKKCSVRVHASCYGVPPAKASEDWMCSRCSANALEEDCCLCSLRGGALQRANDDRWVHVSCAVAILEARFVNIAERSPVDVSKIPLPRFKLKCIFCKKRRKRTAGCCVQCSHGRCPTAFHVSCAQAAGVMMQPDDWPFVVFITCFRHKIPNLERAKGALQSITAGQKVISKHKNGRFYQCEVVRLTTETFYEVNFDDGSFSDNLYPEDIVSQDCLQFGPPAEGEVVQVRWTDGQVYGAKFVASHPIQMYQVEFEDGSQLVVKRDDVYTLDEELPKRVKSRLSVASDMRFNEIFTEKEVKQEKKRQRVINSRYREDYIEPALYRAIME
# BAZ2B inh: blocks human BAZ2B. Q9UIF8. AlphaScreen BAZ2B-H3K14Ac peptide displacement. Potency, µM (series often up to 114 µM), without a hit: at the top dose activity change, negative = inhibition, hits mostly inhibitors. 360,000 tested, 4.4% active. AID 504333; also: % is scaled to controls: 0 for no effect and ±100 for the full control effect; nearly all actives have a fitted effect of over 60% in size
#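 AlphaScreen luminescence quantifies BAZ2B engagement of H3K14Ac peptide; the protein and biotinylated peptide are both at 50 nM final, buffer PBS pH 7.4 with 0.01% Tween-20, all steps at room temperature.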
# G9a inh: G9a (human) methyltransferase inhibition | Q96KQ7 | G9a H3K9 monomethylation, AlphaScreen, 2 h | Potency, µM (series often up to 102 µM), for the others: top-dose activity, negative = inhibition, actives largely listed as inhibitors | 350,000 tested, 8.8% active; also: % is scaled to controls: 0 for no effect and ±100 for the full control effect; nearly all actives have a fitted effect of over 75% in size
#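 Methyltransferase reactions run at room temperature for 2 h (20 nM enzyme, 500 nM biotin-H3K9 peptide, 20 uM SAM) after a 15 min compound preincubation; product detected by AlphaScreen beads and anti-H3K9me1 antibody.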
# Numbers without * were called inactive; ? = inconclusive; / = not tested or not shown; ! = not confirmed by another sample; [ ] = dose if it differs, or a comment. A selection: hits, their analogues and other compounds. The true share with any hit is near 10%. Calls follow the shape of the dose curve; as a rule, active = well fitted curve in the direction sought with a large enough effect; inconclusive = small, poorly fitted or top-dose-only effect, or another doubt; inactive = no such curve, though single readings can be large; an effect the other way counts as inactive or inconclusive. Potency is read from the fitted curve at half-maximal effect.
SMILES,GLS inh,HP1b binding inh,JMJD2A Tudor inh,BAZ2B inh,G9a inh
Cc1c(OC(=O)N(C)C)ccc2c1O/C(=C\c1ccco1)C2=O,-1%,10%,-17%,56µM*,32µM*
[Hg+][c]1ccccc1,13µM*,/,/,/,?
CN(C)c1ccc2c(c1)N=C(c1ccco1)OP2(=S)N1CCOCC1 (centres undefined),-4%,11µM*,79µM*,?,14µM*
CCn1c(-c2nn(-c3ccccc3)ccc2=O)n[nH]c1=S,-2%,41%,?,?,-126%[59 µM]
NC1CCc2cc(O)c(O)cc2C1 (centres undefined),?,?,11µM*,-4%,1.5µM*
COCOC1CCC2C3CCC4=CC(=O)CCC4=C3C=CC12C (centres undefined),3%,?,79µM*,/,/
CN1c2ccc([N+](=O)[O-])cc2CC2(C(=O)NC(=O)N(c3ccc(Br)cc3)C2=O)C1c1ccccc1 (centres undefined),7%,?,?,?,?
COCCO[C@H]1CC[C@@]2(C)C(=CCC3C2CC[C@@]2(C)C3CC[C@]2(C)O)C1 (some centres undefined),-4%,43%,-10%,/,/
Cc1cc(N2CCCC2)ccc1C=C(C#N)C#N,-6%,40%,-3%,-19%,18%[59 µM]
COc1ccc(OCC(=O)N2CCN(Cc3nc4cc([N+](=O)[O-])ccc4n3C)CC2)cc1,1%,-6%,-29%,-12%,19%[59 µM]
Cn1c(O)c(C(=O)c2ccccc2)c(=O)n(C)c1=O,0%,45%,-18%,6%,-7%[12.7 µM]
Oc1ccc(Cl)cc1,27%,20%,-13%,/,8%[2.33 µM]
COc1cc(C(=O)OC2C[C@H]3CC[C@@H](C2)N3)ccc1O (some centres undefined),15%,19%,-17%,-19%,40µM*
O=c1c2ccccc2nc(-c2ccco2)n1-c1ccccc1,-13%,43%,2%,-1%,?
Cc1cc(/C=C2\C(=O)NC(=O)N(Cc3ccco3)C2=O)c(C)n1-c1ccc(C(=O)O)cc1,85%,?,-32%,50µM*,50µM*
COc1cc(C(=S)N2CCOCC2)cc(OC)c1OC(=O)Cc1ccccc1,0%,-21%,-23%,1%,45µM*
CC[C@]12C=CCN3CCC4(c5cc(Br)c(OC)cc5N(C)C4[C@@](O)(C(=O)OC)[C@@H]1OC(C)=O)C32 (some centres undefined),5%,14%,-25%,-14%,35µM*
Cc1ccccc1-n1c(O)c(/C=N/Nc2nc3c(c(=O)n(C)c(=O)n3C)n2C)c(=O)[nH]c1=S,28%,3%,?,?,?
O=C(O)c1[nH]c(=O)[nH]c(=O)c1F,24%,-1%,7.1µM*,50µM*,28µM*
O=C1NCN(c2ccccc2)C12CCN(C(c1cc3ccccc3o1)c1nnnn1C1CCCC1)CC2 (centres undefined),-10%,/,/,/,/
O=C1NC(=O)C2(Cc3ccccc3N3CCOCC32)C(=O)N1c1ccccc1 (centres undefined),42%,13%,-14%,0%,-4%
COc1ccc(OC)c(NP(=O)(Oc2ccc(Cl)cc2)Oc2ccc(Cl)cc2)c1,2%,5%,-22%,-36%,-15%[59 µM]
CC(OC(=O)COc1ccc(Nc2ccccc2)cc1)C(=O)N(C)c1ccccc1 (centres undefined),?,?,35µM*,22µM*,40µM*
CNC(C)C#Cc1ccc2oc3cc(C)c(C)cc3c(=O)c2c1 (centres undefined),-1%,42%,-24%,/,/
COC(=O)C1=C(C)N(Cc2ccco2)C(=O)/C1=C\c1ccc(N(C)C)cc1,15%,-73%,16µM*,?,?
SMILES,GLS inh,HP1b binding inh,JMJD2A Tudor inh,BAZ2B inh,G9a inh
COc1ccc(CNCCc2c[nH]c3ccccc23)c(OC)c1OC,-4%,18%,-27%,-37%,?
CN(C(=O)Cc1ccc(Cl)c(Cl)c1)C(CN1CCCC1)c1cccc(N=C=S)c1 (centres undefined),/,/,/,/,18µM*
Cc1ccc(/C=C2\C(=O)NC(=S)N(c3cccc(F)c3)C2=O)o1,?,?,45µM*,50µM*,1.8µM*
COc1ccccc1OCC(=O)Nc1ccc(Cl)cc1C(=O)c1ccccc1,-4%,45%,1%,3%,8%
Cc1c(Cl)cccc1N1C(=O)NC(=O)/C(=C\c2cc(C)n(-c3cccc(C(=O)O)c3C)c2C)C1=O,-4%,8%,-17%,?,/
O=C1C2CCCN2C(c2cccnc2)N1c1ccc(Cl)cc1 (centres undefined),2%,41%,-14%,8%,-25%
COc1cc(C=C2C(=O)NC(=O)NC2=O)ccc1OS(=O)(=O)c1ccccc1[N+](=O)[O-],32%,?,32µM*,50µM*,10µM*
Cc1[nH]c2ccc(O)cc2c1CCN,27%,-18%,?,-38%,3.5µM*
C=CCn1c(CSc2ccccc2[N+](=O)[O-])n[nH]c1=S,?,?,8.9µM*,40µM*,1.3µM*
O=C1CC(=O)N(Cc2ccccc2)C(=S)N1,-16%,-1%,-17%,-5%,79µM*
Cc1ccccc1CN1CCN(c2ccc(Cl)cc2)CC1,-14%,-12%,4µM*,?,13µM*
CCC(=O)Nc1ccccc1,5%,16%,-20%,5%,8%[12.7 µM]
CC(c1nc2ccccc2c(=O)[nH]1)N(C)CCOc1ccc(Cl)cc1 (centres undefined),1%,43%,-15%,-14%,34%
CN1CCN(C(=O)COc2ccc(S(=O)(=O)NCc3ccccc3)cc2Cl)CC1,-3%,7%,0%,4%,?
CC1(C)CC(=O)C=C(NCCN2CCN(C(=O)Cc3ccc(Cl)cc3)CC2)C1,1%,20%,-3%,6%,71µM*
Cc1ccc(CCNC(=O)Cn2nc(C)c3c(C)n(-c4ccc(C)cc4)nc3c2=O)cc1,0%,43%,5%,?,-2%[59 µM]
CN1C(=O)N(C)C(=O)C2(Cc3cc(NC(=O)c4ccccc4)ccc3N3CCCC32)C1=O (centres undefined),-2%,45%,-23%,-18%,32µM*
Brc1cccc(CNCCc2ccc3c(c2)OCO3)c1,3%,-34%,22µM*,56µM*,/
CN1CCN(c2ccc(S(=O)(=O)C(F)(F)F)cc2[N+](=O)[O-])CC1,-3%,3%,-7%,-8%,10%[59 µM]
CN1CCN(c2ccc([N+](=O)[O-])c(Sc3ccccn3)c2)CC1,-8%,8%,-17%,-18%,0%
CCCCn1nnnc1C(c1ccccc1)N1CCC2(CC1)C(=O)NCN2c1ccccc1 (centres undefined),13%,/,/,/,/
